HP1b chromo inh = blocks HP1-beta chromodomain binding to methylated histone tails | P83916 | AlphaScreen HP1-beta / biotin-H3K9me3 peptide binding | Potency, µM (doses to about 114 µM), for the others: at the highest dose activity change, negative = inhibition, actives largely listed as inhibitors | 0.56% of 390,000 active; further: nearly all actives have a fitted effect of over 70% in size
Target sequence (P83916 whole entry, looked up): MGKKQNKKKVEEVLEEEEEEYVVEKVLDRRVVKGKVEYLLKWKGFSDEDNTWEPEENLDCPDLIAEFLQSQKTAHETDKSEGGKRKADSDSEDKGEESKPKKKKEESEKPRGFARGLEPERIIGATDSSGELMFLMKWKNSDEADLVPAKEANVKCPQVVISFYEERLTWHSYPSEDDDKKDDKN
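AlphaScreen: HP1-beta (50 nM) preformed 30 min with biotin-H3(1-18)K9me3 peptide (50 nM) in PBS pH 7.4, 0.01% Tween-20. Compound added for 30 min at RT, then streptavidin donor/nickel chelate acceptor beads (10 ug/mL) for 30 min.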
G9a inh = blocks human histone lysine methyltransferase G9a. G9a H3K9 monomethylation, AlphaScreen, 2 h. 8.8% of 350,000 active. Q96KQ7. Potency, µM (highest dose often 102 µM), for inactives: at the highest dose activity, negative = inhibition, most hits filed as inhibitors. AID 504332; further: on the % scale 0 is the no-effect control and ±100 the full control effect; nearly all actives have a fitted effect of over 75% in size
Target sequence (Q96KQ7 913-1193 limits assumed): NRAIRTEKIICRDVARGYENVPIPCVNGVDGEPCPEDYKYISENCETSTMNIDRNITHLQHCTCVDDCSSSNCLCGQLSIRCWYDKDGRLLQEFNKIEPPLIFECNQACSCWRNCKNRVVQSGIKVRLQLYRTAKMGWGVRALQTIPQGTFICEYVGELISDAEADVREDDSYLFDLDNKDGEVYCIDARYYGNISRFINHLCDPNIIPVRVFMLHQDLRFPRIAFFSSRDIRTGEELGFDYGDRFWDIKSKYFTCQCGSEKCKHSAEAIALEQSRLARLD
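Readings reflect AlphaScreen signal from monomethyl-H3K9 antibody detection. HMT at 20 nM; substrate b-H3K9 500 nM; cofactor SAM 20 uM; 2 h RT reaction; compounds tested as titrations in qHTS with 15 min preincubation.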
JMJD2A Tudor inh = JMJD2A Tudor domain (human) inhibition; O75164; AlphaScreen JMJD2A-Tudor / H3K4me3 peptide binding; Potency, µM (doses to about 114 µM), for the others: at the highest dose activity change, negative = inhibition, usual class: inhibitors; 4.4% of 390,000 active; AID 504339; further: on the % scale 0 is the no-effect control and ±100 the full control effect; nearly all actives have a fitted effect of over 50% in size
BAZ2B block = blocks human BAZ2B | Potency, µM (highest dose often 114 µM), for inactives: at the top dose activity change, negative = inhibition, usual class: inhibitors | AID 504333 | 4.4% of 360,000 active | AlphaScreen BAZ2B-H3K14Ac peptide displacement; further: on the % scale 0 is the no-effect control and ±100 the full control effect; nearly all actives have a fitted effect of over 60% in size
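Compounds, titrated to a top concentration of 110 uM, were incubated 30 min at room temperature with preformed BAZ2B/acetyl-K14 H3 peptide complex (50 nM each). Proximity signal was measured by AlphaScreen after 20 min with beads.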
Sfp inh = blocks B. subtilis Sfp PPTase activity. Q9F4F7. Biochemical Sfp PPTase activity, qHTS. Potency, µM, for the others: largest response in the series, negative = inhibition, hits mostly inhibitors. AID 1490. 3.5% of 310,000 active;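 further: the enzyme is Sfp with the accession as filed and its product quenches rhodamine fluorescence; 0% = enzyme reaction without inhibitor and -100% = no enzyme wells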
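Compounds were incubated with enzyme (final 15 nM) for 15 min at room temperature before substrate addition started the reaction. Fluorescence at 525 nm excitation, 598 nm emission was recorded immediately and after 30 minutes.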
PLK1 PBD inh = blocks phosphopeptide binding to human PLK1 polo-box domain | P53350 | Plk1 PBD binding of FITC phosphopeptide, fluorescence polarization | Potency, µM, for inactives: max response, negative = inhibition, hits mostly inhibitors | 2.8% of 360,000 active; further: series mostly up to about 57 µM; on the % scale 0 is the no-effect control and ±100 the full control effect; nearly all actives have a fitted effect of over 65% in size
Numbers without * were called inactive; u = inconclusive; x = no result shown; [ ] = dose if it differs, or a comment. Shown are actives, neighbours in structure and some others; about 12% of the full set was active somewhere. The call rests on the fitted dose curve; in most records, active means well fitted curve in the direction sought with a large enough effect; inconclusive means small, poorly fitted or top-dose-only effect, or another doubt; inactive means no such curve, though single readings can be large; an effect the other way counts as inactive or inconclusive. Potency means the concentration at half of the fitted maximal effect.

SMILES	HP1b chromo inh	G9a inh	JMJD2A Tudor inh	BAZ2B block	Sfp inh	PLK1 PBD inh
Cc1[nH]n2c(=O)cc(-c3ccc(Cl)cc3)nc2c1-c1ccccc1	-3.7%	4.1%[59 µM]	u	31.6µM*	x	x
COc1ccc(-c2csc(N(CCCN3CCOCC3)C(=O)c3ccco3)n2)cc1	u	2.0%[59 µM]	100µM*	u	-21.9%	-7.4%
Cc1ccc(NC2=C(NCCO)C(=O)c3ccccc3C2=O)cc1	u	11.2µM*	50.1µM*	14.1µM*	-6.8%	-14.4%
S=c1[nH]nc(-c2ccccn2)n1/N=C/c1cccs1	19.4%	3.16µM*	3.55µM*	8.91µM*	-15.9%	-9.8%
Cn1c(=O)oc2cc(S(=O)(=O)N3CCC(C(=O)Nc4ccc(F)c(Cl)c4)CC3)ccc21	38.4%	-29.8%[59 µM]	-10.9%	-12.7%	x	x
CC(=O)c1ccc(N2CCN(C(=O)c3ccco3)CC2)c(F)c1	-4.4%	u	-30.1%[11.4 µM]	-5.3%	6.2%	18.9µM*
O=C1CCC[C@@H]2Cc3nc4ccc(Cl)cc4cc3[C@@H]3CCN1[C@H]23	30.1%	x	-2.8%	x	x	0.6%
CCN(C/C=C/c1ccccc1OC)Cc1ccccc1	u	x	20µM*	u	-13.1%	-21.6%
CC(=O)Nc1ccc(Nc2nc(C)c([N+](=O)[O-])c(Nc3ccccc3)n2)cc1	9.2%	u	-15.2%	-34.9%	-3.6%	-2.2%
CC1(C)CC(=O)C2=C(C1)NC(Nc1nc3ccccc3o1)=NC2c1ccccc1Cl (stereo not given)	27.6%[57 µM]	x	-8.5%[57.1 µM]	x	x	x
Nn1c(-c2ccccn2)nnc1-c1ccccn1	39.8%	15.6%[12.7 µM]	79.4µM*	31.6µM*	1.6%	-1.2%
O=C(CCNC(=O)c1ccc(Br)cc1)NCCCSc1ccccc1	39.3%	-2.7%	-10.3%	0.9%	x	-15.1%
CCn1c(CC(=O)Nc2ccc(C)cc2)n[nH]c1=S	8.4%	5.01µM*	3.55µM*	u	0.2%	0.7%
COn1c(=O)c(=O)n(O)c2ccccc21	-5.3%	-1.0%[59 µM]	79.4µM*	u	-28.7%	-10.9%
O=C(OCC1CCCO1)c1ccc2c(c1)N(Cc1cccc(Cl)c1)C(=O)c1ccccc1S2(=O)=O (stereo not given)	18.0%	-4.2%[59 µM]	-6.2%	-1.9%	x	x
CCN1C(=O)[C@H]2[C@H]3CN=C(SCc4ccccc4)N3[C@@](Cc3ccccc3)(C(=O)OC)[C@H]2C1=O	21.0%	x	89.1µM*	x	x	-19.7%
COc1ccc(NC(=O)CSc2ccc(-c3ccco3)nn2)cc1OC	21.7%	u	-23.6%	-24.1%	44.7µM*	-12.7%
O=C(NC1c2ccccc2-c2ccccc21)c1ccccc1	-2.1%	22.8%[59 µM]	-17.5%	-1.6%	-1.2%	26.7µM*
Cn1cccc1-c1nc2ccc(NC(=O)c3ccco3)cc2[nH]1	u	u	u	50.1µM*	10.1%	0.8%
COc1ncc2nc(C)c(=O)n(CCC#N)c2n1	x	-4.9%[12.7 µM]	x	x	14.8%	x
Cc1ccc(NC(=O)Nc2ccccc2C(N)=O)cc1	19.9%	-4.7%	-19.0%	-2.1%	14.5%	3.1%
COc1ccc(C(C(=O)Nc2ccc(C(C)C)cc2)N(Cc2ccco2)C(=O)CC2NC(=O)NC2=O)cc1 (stereo not given)	-1.9%	8.91µM*	-32.6%	39.8µM*	-17.4%	-1.5%
O=C(Nc1ccc2c(c1)CCC2)c1cc(S(=O)(=O)Nc2ccc(F)cc2)c(Cl)cc1Cl	-4.5%	10µM*	u	-6.6%	13.9%	-11.3%
CCOc1ccc2[nH]c(=O)c(C(c3nnnn3Cc3ccco3)N3CCN(C)CC3)cc2c1 (stereo not given)	31.7%	x	2.4%	-38.0%	13.0%	-13.0%
O=C(c1ccc2c(c1)OCO2)n1nnc2ccccc21	x	44.7µM*	x	-16.9%	9.6%	x
SMILES	HP1b chromo inh	G9a inh	JMJD2A Tudor inh	BAZ2B block	Sfp inh	PLK1 PBD inh
COc1ccc(/C(C)=N/Nc2cccc(C(=O)O)c2)cc1OC	31.1%	1.41µM*	-18.9%	u	-1.4%	-19.1%
Cc1cc(=O)[nH]c(-n2[nH]c(C)cc2=O)n1	48.3%	-40.2%[0.0925 µM]	44.7µM*	11.2µM*	22.4µM*	-5.3%
CCOc1ccccc1N(CC(=O)NC1CCCCC1)S(=O)(=O)c1ccccc1	8.5%	25.1µM*	-9.0%	-0.8%	10.6%	-4.6%
COc1ccc(OC(=O)COc2ccc(C)cc2)cc1	71.5%	155.5%	0.0%	-4.6%	13.2%	-9.7%
CCN(CC)S(=O)(=O)c1cccc(C(=O)c2c(C)cc3ccccn23)c1	49.6%	19.5%[59 µM]	-15.0%	-2.3%	-9.5%	1.9%
O=C(/C=C/c1ccccc1)c1ccc2c(c1)OCCCCO2	95.5%	20.8%[59 µM]	40.9%	23.2%	-9.2%	-7.8%
COc1cc(/C=N/Nc2nc(C)cc(=O)[nH]2)cc(OC)c1O	34.1%	28.2µM*	-17.8%	-2.5%	u	8.7%
NC(=O)c1ccccc1NC(=O)CSc1cn[nH]n1	31.2%	-5.4%[59 µM]	3.5%	9.0%	9.6%	-0.4%
CCOC(=O)c1ccccc1NC(=O)c1cc2c(=O)oc3ccc(C)cc3c2s1	40.6%	5.8%[59 µM]	2.7%	-2.9%	x	x
Cc1nc(-c2ccc(S(=O)(=O)Oc3ccccc3Cl)s2)cs1	70.0%	35.0%	68.2%	24.4%	-3.7%	-10.1%
O=C(c1ccc2c(c1)N(Cc1ccc(F)cc1)C(=O)c1ccccc1S2(=O)=O)N1CCC(Cc2ccccc2)CC1	28.7%	-31.0%[59 µM]	-16.2%	-24.8%	x	x
COc1ccccc1-c1oc2ccccc2c(=O)c1OC	x	x	x	x	2.0%	x
S=c1[nH]nc(Cc2ccccc2)n1-c1ccc(Cl)cc1	1.0%	u	79.4µM*	-24.9%	13.6%	-24.5%
Cn1nnc2c(N3CCN(Cc4ccccc4)CC3)ncnc21	39.4%	x	-10.2%	x	x	x
O=C1NC(=O)/C(=C/c2ccccc2OCc2ccccc2)S1	8.7%	39.8µM*	-23.4%	-32.9%	-20.1%	u
CCCCn1c(SCC(=O)Nc2ccc3c(c2)CCC3)nc2ccccc2c1=O	15.4%	-13.6%[59 µM]	-23.4%	-16.0%	4.2%	29.9µM*
COc1ccc(-n2nnnc2CNC(=O)c2ccc(S(=O)(=O)N3CCOCC3)cc2)cc1	11.8%	-7.5%[0.501 µM]	-10.7%	7.4%	x	-8.7%
CC(C)CO/N=C1/C[C@@H](O)[C@@H](O)[C@@H]2[C@H]3C(=O)N(c4ccc(F)cc4F)C(=O)[C@@H]3CC[C@@H]12	x	x	x	x	12.9%	x
COCC(=O)N1CCC2(CCCN(Cc3nccs3)C2)CC1	x	2.8%[12.7 µM]	x	x	0.9%	x
COc1ccc(/C=C/C(=O)NC(=S)Nc2cc([N+](=O)[O-])ccc2O)cc1OC	u	28.2µM*	89.1µM*	u	-6.2%	-10.1%

High-throughput results: PubChem BioAssay, National Center for Advancing Translational Sciences (NCATS)
